This note sets out measurements from PubChem BioAssay AID652067 (The Scripps Research Institute Molecular Screening Center, 2013).

SMILES strings stand for the structures. The whole screen tested about 370,000 compounds, of which about 5,400 (1.5%) were called active. Only a selection was taken, and actives are over-represented in it overall. Values without a mark were called inactive.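 Rule for the calls: active = activation above the mean of all tested compounds plus 3 SD (cut at about 5.5% in these data); inactive = the rest.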

This assay concerns DAF-12 nuclear receptor (Haemonchus contortus). Kind of assay: H. contortus DAF-12 nuclear receptor activators, primary screen, cell-based, luminescence, HEK293, lit1-tk-luc reporter (AID 652067).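 Note: 100% = response to 3 µM Δ7-dafachronic acid high control.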 Conditions: HEK293 hcDAF-12 lit1-tk-luc reporter, at 6.8 µM, active compounds read high, 0% DMSO, 100% Δ7-dafachronic acid.
As to `COc1ccc(NC(=O)c2c(C)oc3c2CCCC3)cc1`, the activation is 1.98%.
With `NC(=O)c1ccccc1N=Cc1ccc2ccccc2c1`, the activation is 10.7% (active).
To `C=CCn1c(CCNC(=O)c2cccs2)n[nH]c1=S` belongs 1.16%.
Under `CCCCNC(=O)OC(C)CNC(=O)OC` (stereo not given) stands -0.33%.
On to `O=C(Nc1ccccc1)Nc1nc2ccccc2s1`, for which the activation was 15.3% (active).
Take `COC(=O)[C@@]12CCCCC=C1N(CCc1ccc(Cl)cc1)C(=O)[C@H]2CC(=O)NCc1ccc(OC)c(OC)c1`: the activation is -2.23%.
Under `COC(=O)C1=C(C)N(Cc2ccc(F)cc2)C(=S)NC1c1cccc(Cl)c1` (stereo not given) stands -0.58%.
On to `CCC(C)(C)C1CCC(=NNC(=O)c2ccc(Br)o2)CC1` (stereo not given), for which the activation is 4.11%.
To `CNC(=O)c1sc(Nc2ccc(OCc3ccccc3)cc2)nc1C` belongs -3.73%; to `COC(=O)c1cccc(Cn2ccc3ccc(-c4ccc5ccn(C(=O)c6ccccc6C)c5c4)cc32)c1`, -0.36%; to `CC(=O)n1c(C=Nc2ccccc2)c(O)c2ccccc21`, 7.8% (active).
To `COc1ccccc1C(=O)NC(=O)COC(=O)C1CC1` belongs 0.43%.
Under `O=C(/C=C/c1ccccc1[N+](=O)[O-])OCC(=O)N1CCCC1` stands 3.54%.
`COC(=O)Cc1nnn2c1[C@H](C)[C@@H](OC)c1cc(Br)ccc1-2`: the activation was -1.33%.
Turning to `O=C(Oc1ccc(-c2nc(-c3ccccn3)no2)cc1)c1ccccc1`, the activation is 0.86%.
As for `O=C(Cc1ccccc1)Nc1ccc(C(=O)Nc2ccccc2C(=O)O)cc1`, the activation was 0.4%.
Consider `C=CCN1C(=O)[C@@H](CC(=O)NCC2CCCCC2)[C@]2(C(=O)OC)CCCCC=C12`, for which the activation was -1.65%.
To `O=S1(=O)c2ccc(Br)cc2-n2nncc2CN1Cc1cccc(Cl)c1` belongs 0.57%; to `Cn1c(-c2ccco2)nc2cc3ccccc3cc21`, 17.4% (active).
As for `COC(=O)C1=C(C)N(Cc2cccc(C(F)(F)F)c2)C(=NCc2cccc(C(F)(F)F)c2)NC1c1ccccc1C(F)(F)F` (stereo not given), the activation is -2.22%.
Under `COc1ccc(NCc2nnc(SCc3ccccc3)n2-c2ccc(OC)cc2)cc1` stands -1.98%.
To `O=C(NC(Cc1c[nH]c2ccccc12)C(=O)O)/C(=C/c1ccco1)NC(=O)c1ccccc1` (stereo not given) belongs 6.62% (active); to `Cc1cc(C)nc(NC(=S)N2CCN(c3ccc(C(F)(F)F)cn3)CC2)c1`, -1.92%; to `COC1=NC2=NCCN2C(OC)=N1`, 0.26%.
To `S=C1NC(c2ccccc2)=NCN1c1ccc(Br)cc1` belongs -0.59%; to `O=S1(=O)c2c(cccc2N2CCCC2)O[C@H](COCc2ccccc2)CN1C1CC1`, -1.28%; to `Cc1csc(SCC(=O)Nc2sccc2C#N)n1`, 6.55% (active).
As to `COc1cc(C(O)c2nc3ccccc3n2C)cc(OC)c1OC` (stereo not given), the activation was -1.25%.
Under `Cc1cc(C)n(C(=O)CCNC(=O)c2ccccc2Cl)n1` stands -1.04%; under `O=C(COc1cccc(Cl)c1)NCc1ccccc1`, 6.74% (active).
Under `CCC(C)C(=O)Nc1cc([N+](=O)[O-])ccc1Cl` (stereo not given) stands 1.23%; under `C/C(=N/OC(=O)c1cccc(C(F)(F)F)c1)c1cnccn1`, -0.26%; under `COc1cccc(OC)c1C(=O)N1CCN(Cc2cccnc2)CC1`, -1.19%.
On to `COc1ccc(-n2c(SCC(=O)Nc3ccccc3-c3ccccc3)nnc2-c2cccnc2)cc1`, for which the activation was -2.71%.
Take `COC(=O)[C@H](C(C)C)N(CCc1cn(Cc2ccccc2)nn1)S(=O)(=O)c1ccc(F)cc1Br`: the activation is -3.41%.
Under `CSc1ccc(C=Nn2c(-c3ccc(F)cc3)n[nH]c2=S)cc1` stands -0.55%.
Under `N#Cc1ccc(C2N=C(c3ccccc3)NO2)cc1` (stereo not given) stands 5.73% (active); under `C[C@@H]1CN([C@H](C)CO)C(=O)CCCn2cc(nn2)CO[C@H]1CN(C)C(=O)Nc1ccc(N2CCCCC2)cc1`, -1.32%; under `C/C(=N\N(C)C)c1ccc(OCCOc2ccc([N+](=O)[O-])cc2)cc1`, -0.12%.
To `COc1cccc(Nc2nc(N)c([N+](=O)[O-])c(NCc3ccco3)n2)c1` belongs -3.76%.
For the compound `CS(=O)(=O)N(Cc1ccccc1Cl)c1ccc(C(=O)NCc2cccnc2)cc1`, the activation is -2.13%.
Turning to `O=C(O)CCCC(=O)Nc1ccccc1-n1ccnc1`, the activation was -1.24%.
For `COc1ccc(Cn2ccc3ccc(-c4ccc5ccn(Cc6ccccc6C)c5c4)cc32)cc1`, the activation is -1.83%.
Take `CC(C)CN(CC(C)C)C(=O)CN1c2cccc3cccc(c23)S1(=O)=O`: the activation is 0.46%.
To `NC(=O)c1c(NC(=O)c2ccccc2)sc2c1CCCC2` belongs 7.46% (active); to `Nc1ncnc2c1ncn2C1OC(CO)CC1O` (stereo not given), -1.72%.
To `Cc1cccc(C)c1NC(=O)CSc1nc2c([nH]1)c(=O)n(C)c(=O)n2C` belongs -0.94%; to `O=[N+]([O-])c1ccc2c(c1)C(O)n1nc(-c3ccccc3)nc1S2` (stereo not given), 0.58%; to `Cc1ccnc(Nc2nc3ccccc3s2)n1`, 9.2% (active).
To `CCOCCCNC(=O)C(NC(=O)CNC(=O)c1ccccc1)c1ccc(C)cc1` (stereo not given) belongs -0.9%.
Turning to `Cc1cc(NC(=O)c2ccco2)c(=O)n(Cc2c(F)cccc2Cl)c1`, the activation is -0.57%.
To `O=C1CC(c2ccc3c(c2)OCO3)N=C2N(CC3CC3)C/C(=C/c3ccccc3)N12` (stereo not given) belongs -3.84%; to `COc1ccc(-c2ccccc2C2Cc3nnccc3CN2C(=O)Nc2ccccc2)cc1` (stereo not given), -1.19%.
To `O=C(OC12CCCN(C1)/C(=C/c1cccnc1)C2)C1CCCC1` (stereo not given) belongs -3.57%; to `N#Cc1ccc(N2Cc3ccccc3/C2=N/C(=O)Nc2ccc(Cl)cc2)cc1`, -0.08%; to `C#CCOc1ccccc1/C=C1/C(=O)ON=C1C`, 6.39% (active).
`O=C(Nc1nc2ccc(Cl)cc2s1)c1cc(-c2ccc(Cl)cc2)nc2ccccc12`: the activation is 4.5%.
To `O=C(CSc1nnc(COc2ccccc2)n1-c1ccc(Cl)cc1)Nc1ccc2c(c1)OCO2` belongs -0.19%; to `CC(=O)C1C(c2ccc(Cl)cc2)c2c(n[nH]c2C)CC1(C)O` (stereo not given), -0.09%; to `CC(=O)N1CCN(c2ccccc2NC(=S)NC(=O)c2cc3ccccc3o2)CC1`, 7.26% (active).
